# In PubChem BioAssay AID1159580 (chemical genetic matrix, 2015):
# Out of some 5,500 compounds screened, about 2,000 (36%) were called active. About 18% were inconclusive and are not listed. This is one part of the list. Unmarked numbers belong to inactive results. No stated cut-off is given here; in the data, active means normalized growth mostly below about 0.91 (no sharp cut-off); inconclusive means no clear call, values can overlap the other calls; inactive means mostly above about 0.92.
# Test: chemical genetic growth profiling, strain panel (AID 1159580);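 further: tested at 20 µM; growth read once vehicle control cultures reached saturation at 30 °C; 1 = growth at the plate median or of vehicle wells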
# Conditions: S. cerevisiae deletion strains, growth OD
# [1] = locus YMR307W, strain GAS1, stronger effect = lower value
smiles,measurement,setting,value
CNCC(O)c1ccc(O)c(O)c1 (stereo not drawn),normalized growth,"locus YAL040C, strain CLN3, stronger effect = lower value",1.08
same,normalized growth,"locus YCL061C, strain MRC1 (second series), stronger effect = lower value",1
same,normalized growth,"locus YDR363W, strain ESC2, stronger effect = lower value",1.01
same,normalized growth,"locus YER002W, strain NOP16, stronger effect = lower value",1
same,normalized growth,"locus YGR078C, strain PAC10, stronger effect = lower value",1.02
same,normalized growth,"locus YGR229C, strain SMI1, stronger effect = lower value",0.982
same,normalized growth,"locus YJR075W, strain HOC1, stronger effect = lower value",1
same,normalized growth,"locus YMR263W, strain SAP30, stronger effect = lower value",1.01
same,normalized growth,[1],1
same,normalized growth,"locus YNL175C, strain NOP13, stronger effect = lower value",0.994
same,normalized growth,"locus YNL197C, strain WHI3, stronger effect = lower value",0.998
same,normalized growth,"locus YNL224C, strain SQS1, stronger effect = lower value",1.02
same,normalized growth,"locus YOR083W, strain WHI5 (second series), stronger effect = lower value",1.02
CCOC(=O)C(=O)C1(C(=O)OCC)Oc2cc(OC)cc(OC)c2C(=O)C1c1ccccc1 (stereo not drawn),normalized growth,"locus YAL021C, strain ccr4, stronger effect = lower value",0.981
same,normalized growth,"locus YAL026C, strain drs2, stronger effect = lower value",0.96
same,normalized growth,"locus YAL030W, strain snc1, stronger effect = lower value",0.96
same,normalized growth,"locus YBL061C, strain skt5, stronger effect = lower value",0.951
same,normalized growth,"locus YBR009C, strain hhf1, stronger effect = lower value",0.908
same,normalized growth,"locus YBR021W, strain FUR4, stronger effect = lower value",0.818 (active)
same,normalized growth,"locus YBR023C, strain chs3, stronger effect = lower value",0.954
same,normalized growth,"locus YBR171W, strain sec66, stronger effect = lower value",0.939
same,normalized growth,"locus YBR229C, strain ROT2, stronger effect = lower value",0.986
same,normalized growth,"locus YBR231C, strain swc5, stronger effect = lower value",0.961
same,normalized growth,"locus YBR279W, strain paf1, stronger effect = lower value",0.965
same,normalized growth,"locus YCL011C, strain gbp2, stronger effect = lower value",0.925
same,normalized growth,"locus YCL016C, strain dcc1, stronger effect = lower value",0.972
same,normalized growth,"locus YCL029C, strain bik1, stronger effect = lower value",0.989
same,normalized growth,"locus YCL061C, strain MRC1, stronger effect = lower value",0.938
same,normalized growth,"locus YCL069W, strain vba3, stronger effect = lower value",0.96
same,normalized growth,"locus YCR088W, strain abp1, stronger effect = lower value",0.967
same,normalized growth,"locus YDL005C, strain med2, stronger effect = lower value",0.961
same,normalized growth,"locus YDL035C, strain GPR1, stronger effect = lower value",0.967
same,normalized growth,"locus YDL040C, strain nat1, stronger effect = lower value",0.961
same,normalized growth,"locus YDL074C, strain BRE1, stronger effect = lower value",0.913
same,normalized growth,"locus YDL101C, strain DUN1, stronger effect = lower value",0.959
same,normalized growth,"locus YDL185W, strain tfp1, stronger effect = lower value",0.969
same,normalized growth,"locus YDL192W, strain arf1, stronger effect = lower value",0.945
same,normalized growth,"locus YDR001C, strain nth1, stronger effect = lower value",0.947
same,normalized growth,"locus YDR069C, strain doa4, stronger effect = lower value",0.967
same,normalized growth,"locus YDR101C, strain arx1, stronger effect = lower value",0.955
same,normalized growth,"locus YDR137W, strain rgp1, stronger effect = lower value",0.904
same,normalized growth,"locus YDR159W, strain sac3, stronger effect = lower value",0.928
same,normalized growth,"locus YDR162C, strain NBP2, stronger effect = lower value",0.987
same,normalized growth,"locus YDR195W, strain ref2",1.01
same,normalized growth,"locus YDR297W, strain sur2, stronger effect = lower value",0.949
same,normalized growth,"locus YDR318W, strain mcm21, stronger effect = lower value",0.936
same,normalized growth,"locus YDR334W, strain swr1, stronger effect = lower value",0.965
same,normalized growth,"locus YDR335W, strain msn5, stronger effect = lower value",0.971
same,normalized growth,"locus YDR388W, stronger effect = lower value",0.968
same,normalized growth,"locus YDR392W, strain spt3, stronger effect = lower value",0.767
same,normalized growth,"locus YDR502C, strain sam2, stronger effect = lower value",0.928
same,normalized growth,"locus YEL003W, strain gim4, stronger effect = lower value",0.948
same,normalized growth,"locus YEL037C, strain rad23, stronger effect = lower value",0.964
same,normalized growth,"locus YEL061C, strain CIN8 (second series), stronger effect = lower value",0.929
same,normalized growth,"locus YEL061C, strain CIN8, stronger effect = lower value",0.99
same,normalized growth,"locus YER015W, strain faa2, stronger effect = lower value",0.952
same,normalized growth,"locus YER016W, strain bim1, stronger effect = lower value",0.976
same,normalized growth,"locus YER110C, stronger effect = lower value",0.953
same,normalized growth,"locus YER111C, strain swi4, stronger effect = lower value",0.946
same,normalized growth,"locus YER155C, strain BEM2 (second series), stronger effect = lower value",0.875
same,normalized growth,"locus YER155C, strain BEM2, stronger effect = lower value",0.966
same,normalized growth,"locus YER167W, strain BCK2, stronger effect = lower value",0.97
same,normalized growth,"locus YFR010W, strain ubp6, stronger effect = lower value",0.956
same,normalized growth,"locus YGL078C, strain dbp3, stronger effect = lower value",0.938
same,normalized growth,"locus YGL086W, strain mad1, stronger effect = lower value",0.942
same,normalized growth,"locus YGL167C, strain pmr1, stronger effect = lower value",0.911 (active)
same,normalized growth,"locus YGL173C, strain kem1, stronger effect = lower value",0.947
same,normalized growth,"locus YGL227W, strain vid30, stronger effect = lower value",0.926
same,normalized growth,"locus YGL240W, strain doc1, stronger effect = lower value",0.911
same,normalized growth,"locus YGL248W, strain PDE1, stronger effect = lower value",0.945
same,normalized growth,"locus YGL253W, strain hxk2, stronger effect = lower value",0.972
same,normalized growth,"locus YGR135W, strain pre9, stronger effect = lower value",0.915
same,normalized growth,"locus YGR252W, strain gcn5, stronger effect = lower value",0.791
same,normalized growth,"locus YHR013C, strain ard1, stronger effect = lower value",0.95
same,normalized growth,"locus YHR027C, strain rpn1, stronger effect = lower value",0.987
same,normalized growth,"locus YHR030C, strain SLT2, stronger effect = lower value",0.993
same,normalized growth,"locus YHR079C, strain IRE1 (second series), stronger effect = lower value",0.961
same,normalized growth,"locus YHR094C, strain hxt1, stronger effect = lower value",0.951
same,normalized growth,"locus YHR129C, strain ARP1, stronger effect = lower value",0.966
same,normalized growth,"locus YHR142W, strain chs7, stronger effect = lower value",0.95
same,normalized growth,"locus YHR200W, strain rpn10, stronger effect = lower value",0.942
same,normalized growth,"locus YIL066C, strain RNR3, stronger effect = lower value",0.983
same,normalized growth,"locus YIL073C, strain SPO22, stronger effect = lower value",0.929
same,normalized growth,"locus YIL125W, strain kgd1, stronger effect = lower value",0.971
same,normalized growth,"locus YIR030C, strain dcg1, stronger effect = lower value",0.962
same,normalized growth,"locus YJL092W, strain hpr5, stronger effect = lower value",0.941
same,normalized growth,"locus YJL095W, strain BCK1 (second series), stronger effect = lower value",0.973
same,normalized growth,"locus YJL095W, strain BCK1, stronger effect = lower value",0.907
same,normalized growth,"locus YJL115W, strain asf1, stronger effect = lower value",0.979
same,normalized growth,"locus YJL129C, strain trk1, stronger effect = lower value",0.862 (active)
same,normalized growth,"locus YJL134W, strain LCB3, stronger effect = lower value",0.989
same,normalized growth,"locus YJL154C, strain vps35, stronger effect = lower value",0.968
same,normalized growth,"locus YJL164C, strain tpk1, stronger effect = lower value",0.95
same,normalized growth,"locus YJL166W, strain qcr8, stronger effect = lower value",0.926
same,normalized growth,"locus YJL168C, strain set2, stronger effect = lower value",0.966
same,normalized growth,"locus YJL187C, strain SWE1 (second series), stronger effect = lower value",0.948
same,normalized growth,"locus YJL187C, strain SWE1, stronger effect = lower value",0.953
same,normalized growth,"locus YJR043C, strain POL32, stronger effect = lower value",0.998
same,normalized growth,"locus YKL009W, strain mrt4, stronger effect = lower value",0.899
same,normalized growth,"locus YKL068W, stronger effect = lower value",0.955
same,normalized growth,"locus YKL085W, strain MDH1 (second series), stronger effect = lower value",0.959
same,normalized growth,"locus YKL085W, strain MDH1, stronger effect = lower value",0.959
same,normalized growth,"locus YKL160W, strain elf1, stronger effect = lower value",0.966
same,normalized growth,"locus YKL190W, strain CNB1, stronger effect = lower value",0.989
same,normalized growth,"locus YKR001C, strain vps1, stronger effect = lower value",0.958
same,normalized growth,"locus YKR026C, strain gcn3, stronger effect = lower value",0.932
same,normalized growth,"locus YKR091W, strain srl3, stronger effect = lower value",0.929 (active)
same,normalized growth,"locus YLL001W, strain dnm1, stronger effect = lower value",0.964
same,normalized growth,"locus YLL026W, stronger effect = lower value",0.969
same,normalized growth,"locus YLL041C, strain sdh2, stronger effect = lower value",0.966
same,normalized growth,"locus YLR027C, strain aat2, stronger effect = lower value",0.95
same,normalized growth,"locus YLR039C, strain RIC1, stronger effect = lower value",0.983
same,normalized growth,"locus YLR058C, strain SHM2, stronger effect = lower value",0.959
same,normalized growth,"locus YLR102C, strain apc9, stronger effect = lower value",0.962
same,normalized growth,"locus YLR221C, strain rsa3, stronger effect = lower value",0.91
same,normalized growth,"locus YLR258W, strain gsy2, stronger effect = lower value",0.959
same,normalized growth,"locus YLR262C, strain YPT6 (second series), stronger effect = lower value",0.906
same,normalized growth,"locus YLR262C, strain YPT6, stronger effect = lower value",0.978
same,normalized growth,"locus YLR268W, strain sec22, stronger effect = lower value",0.955
same,normalized growth,"locus YLR320W, strain mms22, stronger effect = lower value",0.889
same,normalized growth,"locus YLR330W, strain CHS5, stronger effect = lower value",0.906 (active)
same,normalized growth,"locus YLR342W, strain FKS1, stronger effect = lower value",0.919
same,normalized growth,"locus YLR357W, strain rsc2, stronger effect = lower value",0.916
same,normalized growth,"locus YLR370C, strain arc18, stronger effect = lower value",0.938
same,normalized growth,"locus YLR371W, strain rom2, stronger effect = lower value",0.962
same,normalized growth,"locus YLR384C, strain iki3, stronger effect = lower value",0.95
same,normalized growth,"locus YLR418C, strain cdc73, stronger effect = lower value",0.804 (active)
same,normalized growth,"locus YML016C, strain PPZ1, stronger effect = lower value",0.989
same,normalized growth,"locus YML032C, strain rad52, stronger effect = lower value",0.961
same,normalized growth,"locus YML120C, strain ndi1, stronger effect = lower value",0.919
same,normalized growth,"locus YML124C, strain tub3, stronger effect = lower value",0.94
same,normalized growth,"locus YMR058W, strain fet3, stronger effect = lower value",0.946
same,normalized growth,"locus YMR078C, strain ctf18, stronger effect = lower value",0.94
same,normalized growth,"locus YMR125W, strain sto1, stronger effect = lower value",0.979
same,normalized growth,"locus YMR129W, stronger effect = lower value",0.936
same,normalized growth,"locus YMR205C, strain PFK2, stronger effect = lower value",0.877
same,normalized growth,"locus YMR223W, strain ubp8, stronger effect = lower value",0.949
same,normalized growth,"locus YMR231W, strain pep5, stronger effect = lower value",0.988
same,normalized growth,[1],0.949
same,normalized growth,"locus YNL067W, strain RPL9B, stronger effect = lower value",0.965
same,normalized growth,"locus YNL071W, strain lat1, stronger effect = lower value",0.915 (active)
same,normalized growth,"locus YNL153C, strain GIM3, stronger effect = lower value",0.986
same,normalized growth,"locus YNL209W, strain ssb2, stronger effect = lower value",0.972
same,normalized growth,"locus YNL233W, strain BNI4, stronger effect = lower value",0.917
same,normalized growth,"locus YNL248C, strain rpa49, stronger effect = lower value",0.986
same,normalized growth,"locus YNL250W, strain rad50, stronger effect = lower value",0.96
same,normalized growth,"locus YNL271C, strain bni1, stronger effect = lower value",0.976
same,normalized growth,"locus YNL298W, strain CLA4, stronger effect = lower value",0.965
same,normalized growth,"locus YNL307C, strain MCK1, stronger effect = lower value",0.888 (active)
same,normalized growth,"locus YNL322C, strain KRE1 (second series), stronger effect = lower value",0.948
same,normalized growth,"locus YNL322C, strain KRE1, stronger effect = lower value",0.983
same,normalized growth,"locus YNR049C, strain mso1, stronger effect = lower value",0.966
same,normalized growth,"locus YNR052C, strain pop2, stronger effect = lower value",0.985
same,normalized growth,"locus YOL012C, strain htz1",1.05
same,normalized growth,"locus YOL147C, strain pex11, stronger effect = lower value",0.94
same,normalized growth,"locus YOR001W, strain rrp6, stronger effect = lower value",0.987
same,normalized growth,"locus YOR061W, strain CKA2, stronger effect = lower value",1
same,normalized growth,"locus YOR069W, strain VPS5, stronger effect = lower value",0.979
same,normalized growth,"locus YOR070C, strain gyp1, stronger effect = lower value",0.968
same,normalized growth,"locus YOR080W, strain dia2, stronger effect = lower value",0.965
same,normalized growth,"locus YOR083W, strain WHI5, stronger effect = lower value",0.956
same,normalized growth,"locus YOR106W, strain vam3, stronger effect = lower value",0.974
same,normalized growth,"locus YOR136W, strain idh2, stronger effect = lower value",0.962
same,normalized growth,"locus YOR144C, strain elg1, stronger effect = lower value",0.959
same,normalized growth,"locus YOR184W, strain ser1, stronger effect = lower value",0.876
same,normalized growth,"locus YOR265W, strain rbl2, stronger effect = lower value",0.964
same,normalized growth,"locus YOR270C, strain vph1, stronger effect = lower value",0.878
same,normalized growth,"locus YOR290C, strain snf2, stronger effect = lower value",0.863 (active)
same,normalized growth,"locus YOR316C, strain cot1, stronger effect = lower value",0.963
same,normalized growth,"locus YPL051W, strain arl3, stronger effect = lower value",0.984
same,normalized growth,"locus YPL078C, strain atp4, stronger effect = lower value",0.964
same,normalized growth,"locus YPL106C, strain sse1, stronger effect = lower value",0.943
same,normalized growth,"locus YPL240C, strain hsp82, stronger effect = lower value",0.968
same,normalized growth,"locus YPR119W, strain clb2, stronger effect = lower value",0.946
same,normalized growth,"locus YPR141C, strain kar3, stronger effect = lower value",0.951
same,normalized growth,"locus YPR163C, strain tif3, stronger effect = lower value",0.97
same,normalized growth,"locus YPR167C, strain met16, stronger effect = lower value",0.929
same,normalized growth,"strain wtn01, stronger effect = lower value",0.945
